NS1 inh – influenza NS1 inhibition; 270,000 compounds, 0.4% hits; Potency, µM (doses to about 46.1 µM), inactives show top-dose activity, positive = more growth; also: actives are rising curves; nearly all actives have a fitted effect of over 50% in size
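Recovery from NS1-induced slow growth read by OD600 in budding yeast switched to galactose assay medium (pH 6.0, -URA) at 1:100 dilution. Compound 23 nl per well; the matching strain lacking NS1 serves as control.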
Pf growth 48h – inhibits P. falciparum growth in the first generation, 48 h; 310,000 compounds, 5.9% hits; P. falciparum luciferase growth in erythrocytes, 48 h; Potency, µM (series often up to 28.7 µM), without a hit: at the highest dose activity change, negative = inhibition, most hits filed as inhibitors; active = well fitted inhibition curve with a large enough effect; inconclusive = small, poorly fitted or top-dose-only effect, or another doubt; inactive = no such curve, though single readings can be large or run the other way; also: % is scaled to controls: 0 for no effect and ±100 for the full control effect
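First compound was added to culture medium, then infected red cells at 0.1% parasitemia and 2% hematocrit (final). After incubation at 37 C under 5% CO2, luciferase detection reagent was dispensed and light output recorded.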
SARS PLpro yeast – blocks SARS-CoV papain-like protease in a yeast assay. S. cerevisiae expressing SARS-CoV PLpro, growth rescue. Potency, µM (top dose mostly 32.9 µM), inactives show at the top dose activity, positive = growth rescue, hits mostly activators. 330,000 compounds, 0.19% hits; also: 0% is about no effect; nearly all actives have a fitted effect of over 55% in size
Pf growth 96h – P. falciparum growth inhibition at 96 hour, primary screen for plastid delayed-death inhibitors | P. falciparum luciferase reporter growth, 96 h | Potency, µM (highest dose often 28.7 µM), without a hit: top-dose activity change, negative = inhibition, hits mostly inhibitors | 320,000 compounds, 6.9% hits | AID 504834; active = well fitted inhibition curve with a large enough effect; inconclusive = small, poorly fitted or top-dose-only effect, or another doubt; inactive = no such curve, though single readings can be large or run the other way; also: % is scaled to controls: 0 for no effect and ±100 for the full control effect
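96 h incubation, 37 C, 5% CO2, of luciferase-reporter P. falciparum-infected RBCs (2% hematocrit, 0.05% parasitemia final) with test compounds; endpoint luminescence.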
RE007 growth inh – less growth of the S. pombe RE007 Vpr strain; S. pombe RE007 Vpr strain, BacTiter-Glo ATP luminescence, 24 h; Potency, µM (top dose mostly 92.2 µM), inactives show at the top dose activity change, negative = less growth, hits mostly inhibitors; 360,000 compounds, 0.21% hits; AID 651644; active = well fitted falling curve with a large enough effect; inconclusive = small, poorly fitted or top-dose-only effect; inactive = no such curve, though single readings can be large or run the other way; also: % is scaled to controls: 0 for no effect and ±100 for the full control effect; nearly all actives have a fitted effect of over 50% in size
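Fission yeast strain RE007, carrying one chromosomally integrated HIV-1 vpr copy, was seeded at OD 0.01 in PMG+AL medium with 23 nL pinned compound. After 24 h at 30 °C and 99% humidity, viability was read by BacTiter-Glo luminescence.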
Active calls of the source: *; [ ] = remark or other dose. Rows were chosen to be rich in hits. Some 9.5% of all compounds tested hit in one or more screens of this group. Unless noted, calls follow the shape of the full dose curve. Potency is read from the fitted curve at half-maximal effect.

N=C(N)c1ccc(-c2ccc(-c3ccc(C(=N)N)cc3)o2)cc1 was read as NS1 inh -36.8%.
`COc1ccc(C2c3c(-c4ccccc4O)n[nH]c3C(=O)N2Cc2ccco2)cc1` (stereo not given) gave NS1 inh 2.6%, Pf growth 48h inconclusive, SARS PLpro yeast 3.0%, Pf growth 96h 9.28µM* and RE007 growth inh -27.3%.
c1ccc(CNC2CN3CCC2CC3)cc1 (stereo not given) was read as RE007 growth inh 13.8%.
Screening CC1(C)CC(=O)C=C(NC2CCCC(O)C2)C1 (stereo not given) returned Pf growth 48h inconclusive, SARS PLpro yeast -4.3%, Pf growth 96h 80.7% and RE007 growth inh 4.5%.
Cc1ccc(NC(=O)CN(C)CC(=O)Nc2ccccc2-c2ccccc2)cc1 was read as NS1 inh 5.4%, Pf growth 48h inconclusive, SARS PLpro yeast -3.4%, Pf growth 96h 13.1µM* and RE007 growth inh -11.2%.
`O=C(NN=Cc1ccccc1OC(F)F)c1ccc(NS(=O)(=O)c2cccs2)cc1` gave SARS PLpro yeast inconclusive and RE007 growth inh 18.0%.
C=C(C)Cn1c(SCC)nc2ccccc2c1=O was read as NS1 inh -26.8%, Pf growth 48h inconclusive, SARS PLpro yeast -0.7%, Pf growth 96h -46.3% and RE007 growth inh -8.9%.
Screening COc1ccc([C@@H]2[C@@H]3C(=O)N(C(C)(C)C)C(=O)[C@@H]3[C@]3(Cc4ccccc4)C(=O)N(c4cccc(Cl)c4)C(=O)N23)cc1 returned Pf growth 48h 6.57µM*, SARS PLpro yeast -0.3%, Pf growth 96h 9.28µM* and RE007 growth inh 10.2%.
`CCN1CCN(CCCNC(=O)c2cc3cc4ccc(OC)cc4nc3o2)CC1` gave NS1 inh -8.4%, Pf growth 48h 13.1µM*, SARS PLpro yeast -3.2%, Pf growth 96h 45.2% and RE007 growth inh -9.8%.
For O=c1[nH]c(C2CCN(S(=O)(=O)c3ccccc3C(F)(F)F)CC2)nc2c1nnn2Cc1cccc(F)c1 the results were NS1 inh 15.7%, Pf growth 48h 2.62µM*, SARS PLpro yeast 2.5%, Pf growth 96h inconclusive and RE007 growth inh 12.9%.
For O=C1Nc2cc(Cl)cnc2N2CCCC12 (stereo not given) the results were NS1 inh -32.8%, Pf growth 48h -25.4%, SARS PLpro yeast -12.3%, Pf growth 96h 4.15µM* and RE007 growth inh -8.2%.
CC(=O)n1cc(N(C(=O)CCl)c2ccc([N+](=O)[O-])cc2)c2ccccc21 was read as NS1 inh -5.7%, Pf growth 48h 3.7µM*, SARS PLpro yeast -2.3%, Pf growth 96h inconclusive and RE007 growth inh -16.4%.
For O=C(CN(C1CCCCC1)S(=O)(=O)c1ccccc1)NCc1cccnc1 the results were NS1 inh -0.4%, Pf growth 48h -29.8%, SARS PLpro yeast -13.7%, Pf growth 96h 9.28µM* and RE007 growth inh 3.9%.
O=C(Cc1ccc([N+](=O)[O-])cc1)Nc1ccc(Cl)cc1 was read as NS1 inh 19.6%, Pf growth 48h 10.4µM*, SARS PLpro yeast -2.2%, Pf growth 96h 3.5% and RE007 growth inh -6.9%.
COc1cccc(C2NC(=O)NC(C)=C2C(=O)OCC2CCCCC2)c1 (stereo not given) was read as NS1 inh 25.6%, Pf growth 48h inconclusive, SARS PLpro yeast 17.4%, Pf growth 96h inconclusive and RE007 growth inh 0.0%.
For CC(=O)n1cc(N(C(=O)CCl)c2ccccc2)c2ccccc21 the results were NS1 inh -39.6%, Pf growth 48h inconclusive, SARS PLpro yeast -2.9%, Pf growth 96h inconclusive and RE007 growth inh 2.9%.
S=C(NCc1ccco1)Nc1ccc(Cl)cn1 was read as NS1 inh 14.2%, Pf growth 48h 29.4%, SARS PLpro yeast -4.1%, Pf growth 96h 46.3% and RE007 growth inh 2.6%.
COc1ccc(-c2cc(-c3ccco3)[nH]c(=O)c2C#N)cc1OC was read as NS1 inh 0.9%, Pf growth 48h -1.2%, SARS PLpro yeast 1.0%, Pf growth 96h 0.9% and RE007 growth inh 6.3%.
Screening COc1ccc([C@@H]2[C@@H]3C(=O)N(C(C)(C)C)C(=O)[C@@H]3[C@]3(Cc4ccccc4)C(=O)N(c4ccc(Br)cc4)C(=O)N23)cc1 returned NS1 inh -9.6%, Pf growth 48h 4.15µM*, SARS PLpro yeast -4.3%, Pf growth 96h 5.22µM* and RE007 growth inh -11.1%.
Screening CCn1c(SCC(=O)Nc2ccc(N3CCOCC3)cc2)nnc1-c1ccco1 returned Pf growth 48h -1.2%, SARS PLpro yeast 1.9%, Pf growth 96h 10.4µM* and RE007 growth inh -3.2%.
Screening Cn1cc(CN2CCC(n3nccc3NC(=O)c3ccccc3Cl)CC2)c2ccccc21 returned NS1 inh 3.2%, Pf growth 48h 3.29µM*, SARS PLpro yeast -2.7%, Pf growth 96h inconclusive and RE007 growth inh 5.6%.
`CCCCCCSc1ccc([C@H]2N[C@@](CC(C)C)(C(=O)OC)[C@H]3C(=O)N(CC)C(=O)[C@@H]23)cc1` gave Pf growth 48h inconclusive, SARS PLpro yeast 2.6%, Pf growth 96h inconclusive and RE007 growth inh 13.9%.
CCOC(=O)N1CCN(C(=O)COc2cc(=O)n(CC)c3ccccc23)CC1 was read as NS1 inh 5.5%, Pf growth 48h -11.6%, SARS PLpro yeast 3.0%, Pf growth 96h 35.6% and RE007 growth inh 0.3%.
Screening O=C(COc1ccc(-c2nnc(N3CCCCC3)c3ccccc23)cc1)N1CCCCC1 returned NS1 inh -18.5%, Pf growth 48h 11.7µM*, SARS PLpro yeast -1.0%, Pf growth 96h 8.28µM* and RE007 growth inh 1.3%.
Screening O=C(NCC(c1ccco1)N1CCOCC1)c1ccc(Cl)cc1 (stereo not given) returned Pf growth 48h 23.1%, SARS PLpro yeast -0.5%, Pf growth 96h 45.9% and RE007 growth inh -2.0%.
`Cc1ccc(S(=O)(=O)N2CCN(c3ccnc4cc(Cl)ccc34)CC2)cc1C` gave NS1 inh -2.7%, Pf growth 48h inconclusive, SARS PLpro yeast -3.2%, Pf growth 96h 8.1% and RE007 growth inh -17.9%.
For C=CCn1c(SCC(=O)NC2CCS(=O)(=O)C2)nnc1-c1ccncc1 (stereo not given) the results were NS1 inh -1.8%, Pf growth 48h 2.62µM*, SARS PLpro yeast 6.8%, Pf growth 96h 27.1% and RE007 growth inh -16.5%.
Cc1cc(NC(=O)CCC(=O)N(c2ccccc2)C(C(=O)NC(C)(C)C)c2ccccc2Cl)no1 (stereo not given) was read as NS1 inh 26.8%, Pf growth 48h 13.1µM*, SARS PLpro yeast 1.3%, Pf growth 96h -18.4% and RE007 growth inh -17.5%.
Screening CN(c1ccccc1)S(=O)(=O)c1ccc(C(=O)NNC(=O)c2ccccc2)cc1 returned Pf growth 48h 1.9%, SARS PLpro yeast 2.0%, Pf growth 96h -0.7% and RE007 growth inh -8.0%.
Screening CC(Oc1ccccc1)C(=O)Nc1nc(-c2ccccn2)cs1 (stereo not given) returned Pf growth 48h 1.85µM*, SARS PLpro yeast -11.0%, Pf growth 96h 2.33µM* and RE007 growth inh inconclusive.
